Inconclusive results are not listed. Calls of active or inactive are those of the source.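 How the source made its calls, unless noted: active means aptamer binding inhibition above 30%, about 3 SD of noise from non-fluorescent compounds; inactive means inhibition at or below 30%.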
Experiments:
[1] = rapamycin-like changes in RPL19A-GFP expression – cell-based, S. cerevisiae, multiplex flow cytometry, primary screen (AID 1862; in the data active means percent of DMSO control GFP below about 86%;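 further: lower values mimic rapamycin by blocking the RPL19A rise seen in DMSO cells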); settings: S. cerevisiae RPL19A-GFP strain, flow cytometry fluorescence, 3 h; at 10 µM; stronger effect = lower value
[2] = TOR pathway GLN3 branch reporter MEP2-GFP changes – S. cerevisiae, multiplex flow cytometry, primary screen (AID 1867;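 active means GFP response, as percent of the DMSO control, above the screen-wide mean plus 3 SD, about 139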;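 further: median GFP channel fluorescence of barcode-gated MEP2-GFP cells measured by flow cytometry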); settings: S. cerevisiae MEP2-GFP strain, 3 h, at 10 µM, stronger effect = higher value, 100% means same as DMSO wells
[3] = TOR pathway RTG branch CIT2 reporter changes – S. cerevisiae, GFP fusion, multiplex flow cytometry, primary screen (AID 1870;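 active means percent response above a set limit, the screen-wide mean plus 3 SD, cut at about 130% in these data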;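 further: barcoded CIT2-GFP strain pooled with four other GFP strains with rapamycin as positive control; median GFP fluorescence per well over plate mean of DMSO wells so 100% = DMSO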); settings: S. cerevisiae CIT2-GFP expression, 3 h, at 10 µM, stronger effect = higher value
[4] = TOR pathway LAP4-GFP level changes – S. cerevisiae, multiplex flow cytometry, primary screen (AID 1873;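 active means GFP signal, as percent of the solvent control, above the screen mean plus 3 SD, about 149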); settings: S. cerevisiae LAP4-GFP expression, 3 h, at 10 µM, stronger effect = higher value
[5] = yeast AGP1-GFP level changes, GLN3 branch – cell-based, multiplex flow cytometry, S. cerevisiae, primary screen (AID 1887;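 active means GFP signal above the screen-wide mean plus 3 SD, that is over about 124.5% of the solvent control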;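 further: AGP1-GFP fusion strain of S. cerevisiae within a five-strain barcoded multiplex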); settings: 3 h, at 10 µM, stronger effect = higher value
[6] = reduced mouse 2C T cell binding to pMHC/ICAM-1 vesicles – MLPCN validation set, flow cytometry, LFA-1/ICAM-1 modulator project, pilot screen (AID 2523;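 active means response below a set limit, under 55% cells CD8-positive and vesicle-bound, and CD8 cells' 90th-percentile brightness under 279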;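 on vesicle binding response: mean PE anti-B7-1 fluorescence of CD8+ cells relative to row control; 100% = QL9-loaded vesicles with DMSO vehicle in the same plate row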); settings: 2C mouse CD8+ T cells, at 7 µM, stronger effect = lower value; double positive events: measured here: CD8+/vesicle+ event percentage
[7] = target: Integrin beta-1 (Homo sapiens) + Integrin alpha-4 (Homo sapiens) (UniProt P13612+P05556); assay: alpha4beta1 integrin LIBS antibody binding reduction – U937 cells, HUTS-21 mAb, flow cytometry, validation set, VLA-4 allosteric modulator project, pilot screen (AID 2674;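 active means inhibition above 50%, about 3 SD of the validation set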;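 further: antibody binding induced by the VLA-4 ligand LDV present at three times its Kd; 0% = LDV ligand with antibody and no compound and 100% = antibody without LDV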); settings: HUTS-21 LIBS mAb binding, at 6.7 µM, stronger effect = higher value, binding induced by LDV ligand
[8] = calorie-restriction mimetic ROS inhibitors, yeast – validation compound set, pilot screen (AID 2706;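 active means superoxide response below 65% of plate, a cut near 3 SD across the whole screen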;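 further: yeast exposed to compound for one week at 30 degrees C before staining; 100% = mean of all compound wells on the same plate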); settings: S. cerevisiae aging, superoxide DHE fluorescence; at 10 µM; stronger effect = lower value
[9] = target: Beta-adrenergic receptor kinase 1 (Homo sapiens) (UniProt P25098); assay: GRK2 binders displacing RNA aptamer, biochemical, validation, human GRK2, bead flow cytometry (AID 488806); settings: bead-bound GRK2, FAM-aptamer displacement, at 10 µM, stronger effect = higher value
[10] = target: Beta-2 adrenergic receptor (Homo sapiens) (UniProt P07550); assay: agonist-induced loss of surface beta2AR – cell-based, FAP fluorogen, flow cytometry, validation set, pilot screen (AID 504459;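 active means percent response above 42, roughly 3 SD of non-fluorescent test compounds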;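 further: agonist-driven loss of surface beta2AR via internalization measured by FAP dye flow cytometry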); settings: Am2.2-beta2AR cells, at 10 µM, stronger effect = higher value
[11] = target: AP-2 complex subunit beta (Homo sapiens) (UniProt P63010); assay: beta-arrestin/AP2 interaction blockers – biochemical, validation set, GST-AP2 beads, flow cytometry, pilot screen (AID 504541;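 active means inhibition above 54%, about 3 SD of non-fluorescent compounds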;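 further: AP2 carries R879A mutation and is captured from E. coli lysate; bead-bound FITC arrestin peptide fluorescence measuring arrestin peptide binding to AP2; 0% = DMSO wells and 100% = excess unlabeled arrestin peptide control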); settings: FITC arrestin peptide, at 10 µM, stronger effect = higher value, AP2 beta2 appendage fragment, R879A mutant
[12] = cytosolic pH regulators acting via V-ATPase – S. cerevisiae, pHLuorin, HTS validation (AID 504600; in the data active means response above about 15%;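 further: plate controls were DMSO for no effect and reference compound for full effect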); settings: V-ATPase proton transport, at 10 µM, stronger effect = higher value
[13] = test system: anti-desmoglein-3 scFv antibody binding to human DSG3; assay: blockers of pathogenic pemphigus antibody–desmoglein-3 binding – biochemical, validation compound set, bead-based, flow cytometry, pilot screen (AID 588368;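 active means binding below the plate cutoff, the plate median minus 3 SD, with a reading above zero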;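 further: signal is the median channel fluorescence of bead-bound GFP antibody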); settings: Protein G beads, DSG3-Fc, scFv-GFP binding, at 10 µM, stronger effect = lower value
[14] = Nile Red efflux blockade in pump-expressing yeast – validation compound set, multiplex, phenotypic, pilot screen (AID 588506;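 active means efflux inhibition above 0.42, the validation set average plus 4 SD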;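 further: Nile Red retained in cells so higher fluorescence means more efflux inhibition; 0 = negative control wells and 1 = enniatin B 25 µM full block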); settings: S. cerevisiae pump-expressing triplex, Nile Red efflux flow cytometry; at 10 µM; stronger effect = higher value; the pumps come from Candida albicans
[15] = target: ATP-binding cassette sub-family B member 6 (Homo sapiens) (UniProt Q9NP58); assay: blockers of ABCB6-driven porphyrin uptake – K562-ABCB6 cells, flow cytometry, validation set, pilot screen (AID 588550;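 active means inhibition above the screen-wide mean plus 3 SD, about 51%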;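 further: 0% = DMSO wells and 100% = benzethonium chloride 70 µM positive control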); settings: K562-ABCB6 porphyrin accumulation, 1 h, at 10 µM, stronger effect = higher value
[16] = AML differentiation inducers, ER-HoxA9 marrow cells – cell-based, GFP/MAC1 double positive, flow cytometry, validation set, primary screen (AID 588685;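 active means differentiation response of at least 50%, scaled between solvent and reference control, from cells with both markers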;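 further: compound exposure lasts four days before antibody staining and flow analysis; 0% = DMSO wells and 100% = 5 µM fulvestrant positive control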); settings: stronger effect = higher value, normalized: vehicle 0, fulvestrant 100

Chain of ATP-binding cassette sub-family B member 6 (Homo sapiens) (Q9NP58 whole entry, looked up): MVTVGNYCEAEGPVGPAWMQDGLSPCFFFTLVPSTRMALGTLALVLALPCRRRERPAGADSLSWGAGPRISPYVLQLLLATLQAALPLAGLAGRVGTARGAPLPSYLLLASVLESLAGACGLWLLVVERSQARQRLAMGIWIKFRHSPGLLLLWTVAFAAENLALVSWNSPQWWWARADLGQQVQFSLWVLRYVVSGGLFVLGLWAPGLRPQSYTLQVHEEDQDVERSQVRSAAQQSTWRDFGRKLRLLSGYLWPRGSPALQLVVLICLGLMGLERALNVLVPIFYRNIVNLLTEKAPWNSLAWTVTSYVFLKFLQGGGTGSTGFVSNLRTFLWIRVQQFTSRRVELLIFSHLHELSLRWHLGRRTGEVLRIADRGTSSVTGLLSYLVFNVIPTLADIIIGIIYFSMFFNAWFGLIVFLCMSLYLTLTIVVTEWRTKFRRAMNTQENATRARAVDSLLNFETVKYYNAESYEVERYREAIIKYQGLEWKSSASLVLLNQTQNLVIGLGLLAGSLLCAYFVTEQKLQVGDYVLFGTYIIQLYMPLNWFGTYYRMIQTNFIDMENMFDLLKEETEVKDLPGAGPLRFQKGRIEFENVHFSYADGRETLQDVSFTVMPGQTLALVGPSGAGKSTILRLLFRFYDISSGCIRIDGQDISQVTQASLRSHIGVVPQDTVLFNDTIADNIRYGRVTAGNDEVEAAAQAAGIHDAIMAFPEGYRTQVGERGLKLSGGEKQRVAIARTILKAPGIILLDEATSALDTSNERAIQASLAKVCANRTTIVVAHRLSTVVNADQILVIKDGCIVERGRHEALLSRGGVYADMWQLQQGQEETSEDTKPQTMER
Chain of Beta-adrenergic receptor kinase 1 (Homo sapiens) (P25098 whole entry, looked up): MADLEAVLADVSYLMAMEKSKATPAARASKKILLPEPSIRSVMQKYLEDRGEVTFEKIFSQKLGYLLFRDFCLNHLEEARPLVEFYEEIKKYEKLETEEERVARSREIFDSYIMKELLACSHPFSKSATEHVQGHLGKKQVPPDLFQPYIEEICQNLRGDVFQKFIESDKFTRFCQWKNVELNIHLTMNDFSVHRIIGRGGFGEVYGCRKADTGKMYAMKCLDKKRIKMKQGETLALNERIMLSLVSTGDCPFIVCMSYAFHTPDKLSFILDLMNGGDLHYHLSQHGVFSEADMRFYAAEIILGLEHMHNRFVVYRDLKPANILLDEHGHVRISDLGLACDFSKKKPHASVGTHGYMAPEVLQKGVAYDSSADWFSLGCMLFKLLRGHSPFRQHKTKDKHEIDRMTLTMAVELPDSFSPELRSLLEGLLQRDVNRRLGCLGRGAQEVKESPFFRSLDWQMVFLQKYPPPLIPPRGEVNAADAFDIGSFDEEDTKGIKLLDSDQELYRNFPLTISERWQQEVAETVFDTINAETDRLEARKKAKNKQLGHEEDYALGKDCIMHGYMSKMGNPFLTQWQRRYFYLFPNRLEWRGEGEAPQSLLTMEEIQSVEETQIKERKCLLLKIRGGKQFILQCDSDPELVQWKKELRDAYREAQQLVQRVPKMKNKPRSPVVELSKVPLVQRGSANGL
Chain of AP-2 complex subunit beta (Homo sapiens) (P63010 whole entry, looked up, the tested form may be a part, one chain of several): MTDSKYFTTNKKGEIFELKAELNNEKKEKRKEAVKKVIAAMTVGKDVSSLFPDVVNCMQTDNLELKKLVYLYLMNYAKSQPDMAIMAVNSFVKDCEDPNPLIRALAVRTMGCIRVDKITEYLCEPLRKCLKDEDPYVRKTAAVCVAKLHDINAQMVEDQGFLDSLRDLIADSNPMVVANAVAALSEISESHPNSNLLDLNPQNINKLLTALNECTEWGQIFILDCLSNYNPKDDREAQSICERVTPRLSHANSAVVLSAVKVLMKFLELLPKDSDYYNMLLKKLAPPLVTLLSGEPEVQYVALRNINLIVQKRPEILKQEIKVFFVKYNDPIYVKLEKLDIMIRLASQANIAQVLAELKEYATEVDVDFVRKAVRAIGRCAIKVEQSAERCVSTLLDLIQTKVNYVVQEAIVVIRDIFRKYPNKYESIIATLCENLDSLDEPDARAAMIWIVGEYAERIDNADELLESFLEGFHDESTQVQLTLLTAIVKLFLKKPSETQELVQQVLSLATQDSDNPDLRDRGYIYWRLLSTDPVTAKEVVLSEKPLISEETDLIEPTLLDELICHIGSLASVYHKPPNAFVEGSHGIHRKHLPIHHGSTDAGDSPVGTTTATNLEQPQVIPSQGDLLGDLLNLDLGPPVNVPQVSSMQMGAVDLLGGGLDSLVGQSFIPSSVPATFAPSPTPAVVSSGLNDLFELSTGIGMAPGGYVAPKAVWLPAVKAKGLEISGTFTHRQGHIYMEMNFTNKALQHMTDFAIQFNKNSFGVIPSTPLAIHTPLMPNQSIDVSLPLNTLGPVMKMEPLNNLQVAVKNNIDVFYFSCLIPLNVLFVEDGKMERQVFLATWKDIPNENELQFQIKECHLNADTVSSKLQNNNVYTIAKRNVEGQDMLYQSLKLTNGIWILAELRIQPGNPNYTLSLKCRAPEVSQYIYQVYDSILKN
Chain of Beta-2 adrenergic receptor (Homo sapiens) (P07550 whole entry, looked up): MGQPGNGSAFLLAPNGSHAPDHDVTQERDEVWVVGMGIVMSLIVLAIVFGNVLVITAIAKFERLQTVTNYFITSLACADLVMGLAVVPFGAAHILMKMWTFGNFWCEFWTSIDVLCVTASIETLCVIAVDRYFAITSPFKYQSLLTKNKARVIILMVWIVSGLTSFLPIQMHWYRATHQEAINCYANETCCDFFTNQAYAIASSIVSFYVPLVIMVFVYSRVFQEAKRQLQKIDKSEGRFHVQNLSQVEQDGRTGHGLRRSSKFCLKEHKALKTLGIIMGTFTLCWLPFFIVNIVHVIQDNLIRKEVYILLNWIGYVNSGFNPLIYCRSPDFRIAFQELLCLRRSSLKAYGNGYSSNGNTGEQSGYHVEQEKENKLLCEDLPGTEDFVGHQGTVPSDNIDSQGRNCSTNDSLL
Chain of Integrin beta-1 (Homo sapiens) + Integrin alpha-4 (Homo sapiens) (P05556 whole entry, looked up): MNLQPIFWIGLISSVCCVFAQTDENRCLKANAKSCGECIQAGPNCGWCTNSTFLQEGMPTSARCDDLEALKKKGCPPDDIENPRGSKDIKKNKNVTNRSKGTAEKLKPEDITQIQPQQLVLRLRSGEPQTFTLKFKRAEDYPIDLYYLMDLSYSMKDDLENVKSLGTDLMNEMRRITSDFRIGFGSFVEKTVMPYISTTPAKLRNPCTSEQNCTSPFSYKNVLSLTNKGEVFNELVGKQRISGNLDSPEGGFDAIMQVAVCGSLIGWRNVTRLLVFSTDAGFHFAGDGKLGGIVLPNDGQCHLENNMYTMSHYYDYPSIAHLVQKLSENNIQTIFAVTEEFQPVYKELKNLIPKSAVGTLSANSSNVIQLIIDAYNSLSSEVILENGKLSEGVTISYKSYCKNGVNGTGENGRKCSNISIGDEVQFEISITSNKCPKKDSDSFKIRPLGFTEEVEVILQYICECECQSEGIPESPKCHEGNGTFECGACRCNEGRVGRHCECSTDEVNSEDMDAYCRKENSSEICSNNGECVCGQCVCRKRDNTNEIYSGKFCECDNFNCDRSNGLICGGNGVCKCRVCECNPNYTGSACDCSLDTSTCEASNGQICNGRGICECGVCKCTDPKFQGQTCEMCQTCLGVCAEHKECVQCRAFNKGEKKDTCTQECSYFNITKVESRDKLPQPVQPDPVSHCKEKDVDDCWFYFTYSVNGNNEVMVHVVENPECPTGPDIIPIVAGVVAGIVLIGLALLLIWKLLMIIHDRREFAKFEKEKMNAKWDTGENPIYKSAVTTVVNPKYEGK
Chain of Integrin beta-1 (Homo sapiens) + Integrin alpha-4 (Homo sapiens) (P13612 whole entry, looked up): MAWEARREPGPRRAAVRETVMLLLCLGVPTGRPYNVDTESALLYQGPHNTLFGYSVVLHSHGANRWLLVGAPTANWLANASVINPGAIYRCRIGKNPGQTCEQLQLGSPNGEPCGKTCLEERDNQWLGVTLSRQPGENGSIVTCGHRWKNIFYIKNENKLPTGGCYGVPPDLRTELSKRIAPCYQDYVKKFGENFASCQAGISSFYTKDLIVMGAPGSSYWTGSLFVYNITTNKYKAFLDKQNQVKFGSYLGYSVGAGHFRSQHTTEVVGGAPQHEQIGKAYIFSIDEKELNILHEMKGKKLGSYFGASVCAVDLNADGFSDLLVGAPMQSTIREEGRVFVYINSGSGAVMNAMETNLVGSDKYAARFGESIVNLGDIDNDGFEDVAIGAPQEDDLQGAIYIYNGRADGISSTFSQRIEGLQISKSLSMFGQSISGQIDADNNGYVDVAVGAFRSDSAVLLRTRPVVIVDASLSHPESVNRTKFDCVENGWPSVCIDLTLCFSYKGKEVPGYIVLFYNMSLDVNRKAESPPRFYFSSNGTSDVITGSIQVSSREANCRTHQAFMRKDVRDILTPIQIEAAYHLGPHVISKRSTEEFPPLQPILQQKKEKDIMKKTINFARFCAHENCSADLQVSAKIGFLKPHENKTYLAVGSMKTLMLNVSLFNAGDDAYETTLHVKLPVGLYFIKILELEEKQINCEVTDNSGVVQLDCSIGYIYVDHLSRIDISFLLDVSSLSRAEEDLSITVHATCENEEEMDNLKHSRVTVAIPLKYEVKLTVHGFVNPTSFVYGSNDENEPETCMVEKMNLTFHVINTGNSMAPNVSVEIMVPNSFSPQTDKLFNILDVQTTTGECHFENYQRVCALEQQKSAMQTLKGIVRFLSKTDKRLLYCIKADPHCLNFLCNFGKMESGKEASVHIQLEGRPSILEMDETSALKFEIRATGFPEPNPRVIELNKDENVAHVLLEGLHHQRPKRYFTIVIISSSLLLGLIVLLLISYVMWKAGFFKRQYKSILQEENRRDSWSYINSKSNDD

Structure (SMILES)	percent of DMSO control GFP [1]	GFP response vs DMSO [2]	percent response of DMSO control [3]	GFP response vs DMSO [4]	GFP response, % of DMSO [5]	double positive events [6]	vesicle binding response [6]	inhibition [7]	superoxide response (% of plate) [8]	aptamer binding inhibition [9]	response [10]	inhibition [11]	response [12]	binding (% of control) [13]	efflux inhibition (fraction of control) [14]	inhibition [15]	differentiation response [16]
CC(C)=CCCC1=CCC2C(=O)NNC(=O)C2C1 (stereo not given)	98.8% (inactive)	101% (inactive)	110% (inactive)	99.9% (inactive)	99.5% (inactive)	50.6%	61.5% (active)	-3.16% (inactive)	104% (inactive)	3% (inactive)	-19.2% (inactive)	-0.62% (inactive)	51.2% (active)	103% (inactive)	-0.1 (inactive)	4% (inactive)	-10.4% (inactive)
CCC(C)NCCOc1ccc(C(C)(C)c2ccccc2)cc1 (stereo not given)	107% (inactive)	99.3% (inactive)	104% (inactive)	94% (inactive)	103% (inactive)	61.9%	181% (inactive)	-5.64% (inactive)	97.5% (inactive)	-5% (inactive)	17.1% (inactive)	-12.2% (inactive)	-2.14% (inactive)	106% (inactive)	-0.01 (inactive)	-5% (inactive)	9.04% (inactive)
O=C(CCCn1c(=O)oc2ccccc21)N1CCN(c2ccc(F)cc2)CC1	101% (inactive)	93% (inactive)	103% (inactive)	77.7% (inactive)	91.4% (inactive)	46.7%	9.2% (active)	-1.79% (inactive)	111% (inactive)	1% (inactive)	10.4% (inactive)	-3.97% (inactive)	1.31% (inactive)	102% (inactive)	0.15 (inactive)	9% (inactive)	-26.4% (inactive)
CCOC(=O)C1=C2c3ccc4ccccc4c3CC(C)(C)N2C(=O)C1=O	104% (inactive)	93% (inactive)	99.6% (inactive)	78.6% (inactive)	85.1% (inactive)	62%	205% (inactive)	-4.52% (inactive)	114% (inactive)	3% (inactive)	7.03% (inactive)	1.16% (inactive)	-4.69% (inactive)	96.8% (inactive)	-0.17 (inactive)	-3% (inactive)	-8.8% (inactive)
C[C@]12CC[C@@H]3c4ccc(O)cc4CC[C@H]3[C@@H]1CCC2=O	101% (inactive)	100% (inactive)	95.4% (inactive)	125% (inactive)	94.8% (inactive)	60.6%	34.4% (inactive)	-13.9% (inactive)	98.7% (inactive)	2% (inactive)	-0.01% (inactive)	9.61% (inactive)	-0.09% (inactive)	98.9% (inactive)	-0.32 (inactive)	8% (inactive)	0.24% (inactive)
CCN(CCCCCN(C)C)Cc1cc2ccccc2o1	101% (inactive)	101% (inactive)	94.8% (inactive)	112% (inactive)	106% (inactive)	64.4%	206% (inactive)	-0.43% (inactive)	79.9% (inactive)	-1% (inactive)	-3.86% (inactive)	-2.46% (inactive)	0.31% (inactive)	102% (inactive)	-0.06 (inactive)	10% (inactive)	5.6% (inactive)
COc1ccc2[nH]c(=O)c(CN(C(=O)c3ccco3)C(C)C)cc2c1	91.7% (inactive)	148% (active)	103% (inactive)	83.6% (inactive)	92.6% (inactive)	72.1%	221% (inactive)	4.52% (inactive)	108% (inactive)	3% (inactive)	-2.75% (inactive)	-1.83% (inactive)	-5.39% (inactive)	101% (inactive)	0.41 (inactive)	9% (inactive)	0% (inactive)
CCCCC[C@H](O)/C=C/C1=C(CCCCCCC(=O)O)C(=O)CC1	105% (inactive)	106% (inactive)	101% (inactive)	95.9% (inactive)	103% (inactive)	56.3%	98.4% (inactive)	-9.13% (inactive)	99.9% (inactive)	4% (inactive)	2.65% (inactive)	1.77% (inactive)	31% (active)	101% (inactive)	0.125 (inactive)	3% (inactive)	-8.96% (inactive)
CN(C)c1ccc(C(CN)c2c[nH]c3ccccc23)cc1 (stereo not given)	106% (inactive)	109% (inactive)	104% (inactive)	108% (inactive)	107% (inactive)	61.4%	112% (inactive)	9.63% (inactive)	99.4% (inactive)	-10% (inactive)	4.69% (inactive)	33.6% (inactive)	-9.67% (inactive)	102% (inactive)	0.09 (inactive)	-9% (inactive)	-16.3% (inactive)
NC(=O)N1c2ccccc2CC(=O)c2ccccc21	103% (inactive)	102% (inactive)	102% (inactive)	92.6% (inactive)	102% (inactive)	64.1%	200% (inactive)	6.95% (inactive)	106% (inactive)	2% (inactive)	0.79% (inactive)	-3.95% (inactive)	-2.65% (inactive)	97.3% (inactive)	-0.14 (inactive)	2% (inactive)	-6.03% (inactive)
